Test results published in PubChem BioAssay (Tox21).
Values joined by “and” are separate entries in the source; they are usually repeats but may differ in a detail not shown here. Equal values may be shown once. Results filed as inconclusive are left out. Where a call stands in place of a potency, no number is given. Active and inactive are the calls of the source. Unless noted, the call rests on the fitted dose curve.

Test system: not listed separately
Test: qHTS assay to identify small molecule antagonists of the thyroid receptor (TR) signaling pathway (AID 743065; active means well fitted inhibition curve with a large enough effect in the repeat runs; further: nearly all actives have a fitted effect of over 55% in size; further: potency means the concentration at half of the fitted maximal effect)
Conditions: GH3.TRE-Luc, T3-stimulated luciferase inhibition, 23.5 h; series mostly up to 70.3 µM
Method in brief: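 GH3.TRE-Luc rat pituitary cells carrying two TR response elements driving luciferase were plated for 4 h, given compound plus 1 nM T3 (final), and incubated 23.5 h at 37 C. ONE-Glo luminescence measured reporter inhibition; CellTiter-Fluor fluorescence tracked cytotoxicity.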

Q: For `CNC(=O)O/N=C(\SC)C(=O)N(C)C`, which Potency is on record?
A: Its Potency is “inactive”.

Q: With `CCCCC(CC)C(=O)Cl` (stereo not given) as the compound, how does the Potency read?
A: Its Potency is “inactive”.

Q: With `O=[N+]([O-])c1ccc(Cl)c(Cl)c1` as the compound, how does the Potency read?
A: The Potency was “inactive”.

Q: For `CNC(=O)O/N=C/C(C)(C)S(C)=O` (stereo not given), which Potency is on record?
A: The Potency was “inactive”.

Q: For `COP(=S)(OC)SCN1C(=O)c2ccccc2C1=O`, which Potency is on record?
A: The Potency was “inactive”.

Q: With `CNC(=O)Oc1cccc2ccccc12` as the compound, how does the Potency read?
A: Its Potency is “inactive”.

Q: With `CNC(=O)O/N=C/C(C)(C)SC` as the compound, how does the Potency read?
A: Its Potency is “inactive”.

Q: For `CC(C)CCCCCCOC(=O)c1ccccc1C(=O)OCCCCCCC(C)C`, which Potency is on record?
A: Its Potency is “inactive”.

Q: With `O=C(O)CCCc1ccc(N(CCCl)CCCl)cc1` as the compound, how does the Potency read?
A: Its Potency is 30.8 µM (active) and 27.3 µM (active).

Q: For `O=C(O)Cc1ccccc1`, which Potency is on record?
A: The Potency was “inactive”.

Q: For `Oc1ccc(Cl)cc1`, which Potency is on record?
A: The Potency was “inactive”.

Q: For `OCc1ccco1`, which Potency is on record?
A: Its Potency is “inactive”.

Q: With `FC(F)(F)c1ccc(Cl)cc1` as the compound, how does the Potency read?
A: Its Potency is “inactive”.

Q: Which Potency does the source give for `Nc1ccc(N)cc1` here?
A: The Potency was “inactive”.

Q: Which Potency does the source give for `Cc1cc(Cl)ccc1OC(C)C(=O)O` (stereo not given) here?
A: Its Potency is “inactive”.

Q: For `O=[N+]([O-])c1cc([As](=O)(O)O)ccc1O`, which Potency is on record?
A: The Potency was “inactive”.

Q: Which Potency does the source give for `COP(=S)(OC)Oc1ccc(SC)c(C)c1` here?
A: Its Potency is “inactive”.

Q: Which Potency does the source give for `CN(C)CCC#N` here?
A: Its Potency is “inactive”.

Q: For `COc1nc(NC(C)C)nc(NC(C)C)n1`, which Potency is on record?
A: Its Potency is “inactive”.

Q: Which Potency does the source give for `Cc1cccc(C)c1NC(=O)CN1CCCC1=O` here?
A: Its Potency is “inactive”.

Q: Which Potency does the source give for `COS(=O)(=O)OC` here?
A: Its Potency is “inactive”.

Q: With `CNC(=O)O/N=C/C(C)(C)S(C)(=O)=O` as the compound, how does the Potency read?
A: Its Potency is “inactive”.

Q: With `Sc1ccccc1` as the compound, how does the Potency read?
A: The Potency was “inactive”.

Q: Which Potency does the source give for `Nc1ccc([As](=O)(O)O)cc1` here?
A: The Potency was “inactive”.

Q: Which Potency does the source give for `Cc1ccc(O)c(C)c1` here?
A: The Potency was “inactive”.

Q: For `C=CC(=O)OCCCCCC(C)C`, which Potency is on record?
A: Its Potency is “inactive”.

Q: Which Potency does the source give for `CCOc1ccc(N)cc1` here?
A: Its Potency is “inactive”.

Q: With `CSc1nnc(C(C)(C)C)c(=O)n1N` as the compound, how does the Potency read?
A: The Potency was “inactive”.

Q: With `C[C@H]1C(=O)O[C@@H]2CCN3CC=C(COC(=O)[C@](C)(O)[C@]1(C)O)[C@H]23` as the compound, how does the Potency read?
A: The Potency was “inactive”.

Q: Which Potency does the source give for `O=C/C=C/c1ccccc1` here?
A: The Potency was “inactive”.

Test system: thyroid hormone receptor (rat, GH3 cells)
Test: qHTS assay to identify small molecule agonists of the thyroid receptor (TR) signaling pathway (AID 743066)
Conditions: GH3.TRE-Luc cells, TR agonist luciferase, 24 h; series mostly up to 83.9 µM

Q: Which Potency does the source give for `CNC(=O)O/N=C(\SC)C(=O)N(C)C` here?
A: The Potency was “inactive”.

Q: Which Potency does the source give for `CCCCC(CC)C(=O)Cl` (stereo not given) here?
A: The Potency was “inactive”.

Q: With `O=[N+]([O-])c1ccc(Cl)c(Cl)c1` as the compound, how does the Potency read?
A: The Potency was “inactive”.

Q: Which Potency does the source give for `CNC(=O)O/N=C/C(C)(C)S(C)=O` (stereo not given) here?
A: Its Potency is “inactive”.

Q: For `COP(=S)(OC)SCN1C(=O)c2ccccc2C1=O`, which Potency is on record?
A: Its Potency is “inactive”.

Q: Which Potency does the source give for `CNC(=O)Oc1cccc2ccccc12` here?
A: The Potency was “inactive”.

Q: For `CNC(=O)O/N=C/C(C)(C)SC`, which Potency is on record?
A: The Potency was “inactive”.

Q: For `CC(C)CCCCCCOC(=O)c1ccccc1C(=O)OCCCCCCC(C)C`, which Potency is on record?
A: The Potency was “inactive”.

Q: With `O=C(O)CCCc1ccc(N(CCCl)CCCl)cc1` as the compound, how does the Potency read?
A: Its Potency is “inactive”.

Q: For `O=C(O)Cc1ccccc1`, which Potency is on record?
A: Its Potency is “inactive”.

Q: With `Oc1ccc(Cl)cc1` as the compound, how does the Potency read?
A: The Potency was “inactive”.

Q: With `OCc1ccco1` as the compound, how does the Potency read?
A: The Potency was “inactive”.

Q: For `FC(F)(F)c1ccc(Cl)cc1`, which Potency is on record?
A: The Potency was “inactive”.

Q: For `Nc1ccc(N)cc1`, which Potency is on record?
A: Its Potency is “inactive”.

Q: With `Cc1cc(Cl)ccc1OC(C)C(=O)O` (stereo not given) as the compound, how does the Potency read?
A: The Potency was “inactive”.

Q: Which Potency does the source give for `O=[N+]([O-])c1cc([As](=O)(O)O)ccc1O` here?
A: Its Potency is “inactive”.

Q: With `COP(=S)(OC)Oc1ccc(SC)c(C)c1` as the compound, how does the Potency read?
A: Its Potency is “inactive”.

Q: With `CN(C)CCC#N` as the compound, how does the Potency read?
A: The Potency was “inactive”.

Q: With `COc1nc(NC(C)C)nc(NC(C)C)n1` as the compound, how does the Potency read?
A: Its Potency is “inactive”.

Q: For `Cc1cccc(C)c1NC(=O)CN1CCCC1=O`, which Potency is on record?
A: The Potency was “inactive”.

Q: With `COS(=O)(=O)OC` as the compound, how does the Potency read?
A: The Potency was “inactive”.

Q: With `CNC(=O)O/N=C/C(C)(C)S(C)(=O)=O` as the compound, how does the Potency read?
A: The Potency was “inactive”.

Q: Which Potency does the source give for `Sc1ccccc1` here?
A: The Potency was “inactive”.

Q: For `Nc1ccc([As](=O)(O)O)cc1`, which Potency is on record?
A: The Potency was “inactive”.

Q: For `Cc1ccc(O)c(C)c1`, which Potency is on record?
A: The Potency was “inactive”.

Q: Which Potency does the source give for `C=CC(=O)OCCCCCC(C)C` here?
A: Its Potency is “inactive”.

Q: Which Potency does the source give for `CCOc1ccc(N)cc1` here?
A: The Potency was “inactive”.

Q: Which Potency does the source give for `CSc1nnc(C(C)(C)C)c(=O)n1N` here?
A: Its Potency is “inactive”.

Q: With `C[C@H]1C(=O)O[C@@H]2CCN3CC=C(COC(=O)[C@](C)(O)[C@]1(C)O)[C@H]23` as the compound, how does the Potency read?
A: Its Potency is “inactive”.

Q: With `O=C/C=C/c1ccccc1` as the compound, how does the Potency read?
A: Its Potency is “inactive”.
